In PubChem BioAssay (NCI):
Compounds without any hit were thinned out: in the full panel of roughly 79,000, 15% have a hit. Unmarked numbers belong to inactive results. Activity calls are given as the source filed them. No stated cut-off is given here; in the data, active means growth inhibition above about 70%; inactive means the rest.

Assay: NCI Yeast Anticancer Drug Screen. Data for the sgs1 mgt1 strain (AID 161);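 further: 0% = growth of cultures given vehicle only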
Conditions: S. cerevisiae sgs1 mgt1 strain, at 50.0 µM, stronger effect = higher value
In short: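 Percent growth inhibition was derived by comparing compound-exposed mutant yeast with vehicle-exposed cultures. The strain carries alterations in DNA damage repair.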

SMILES	growth inhibition
COc1cc(S(N)(=O)=O)c(OC)cc1N	-11.4%
O=C1CCCNC(=O)CCCN1	-5.45%
N#CCCn1[nH]c(=O)c(Cl)c(Cl)c1=O	-3.9%
c1csc(-c2nn3c(C45CC6CC(CC(C6)C4)C5)nnc3s2)c1	-20.1%
O=C(Nc1ccc(Cl)cc1)C(=O)C1=C(O)c2ccccc2OC1	-12.3%
COc1cc2c(cc1OC)C(C(CO)CO)N(CC(O)CCl)CC2 (stereo not given)	-26%
CCC(c1ccco1)C(C#N)C(=O)OC(C)(C)C (stereo not given)	-1.05%
CSc1nc2cc(S(=O)(=O)N3CCCCC3)ccc2s1	-25.5%
CC(S)c1ccccc1 (stereo not given)	13.2%
CN(C(=O)c1ccc(C(=N)N)cc1)c1ccccc1	-5.1%
CC(=O)Nc1cc(OC(C)=O)nc2c1CCC2	-5.5%
COC1/C=C/C(C)C(C(C)C(OC)C(C)CCC(=O)C(C)C(C/C=C/N(C)C=O)OC)OC(=O)/C=C/C=C(\C)CC(OC)C(OC)C2=CC(=O)O[C@@H](C(C)C(OC)CC(OC)/C=C/C(C)C(O)C1)[C@H]2O (stereo not given in full)	90% (active)
CC1COC(C)(C)O1 (stereo not given)	16.4%
CCOC(=O)Sc1nccn1C	3.25%
CC1CC/C(=N\O)CCCCC(=O)O1 (stereo not given)	2.15%
CC(=O)OC[C@]1(C)CCCC2(C)C1CCC1C=C(C)[C@H]3CCC12C3 (stereo not given in full)	-17.8%
CCCC1OC1(CC)C(=O)OCC(CC)(COC(=O)C1(CC)OC1CCC)COC(=O)C1(CC)OC1CCC (stereo not given)	1.25%
Sc1ccccc1N=Cc1ccc(C=Nc2ccccc2S)cc1	7.1%
CCN(c1ccc(Br)cc1)c1ccc(Br)cc1	-23.2%
N[C@H](C(=O)O)[C@H]1ON=C(Cl)[C@@H]1O	7.25%

SMILES	growth inhibition
Nc1cc(Cl)ccc1S(=O)(=O)O	2.1%
CCOC(=O)NC(Nc1cccc(F)c1)(C(F)(F)F)C(F)(F)F	-22.4%
COc1cc(C)ccc1C(=O)C[n+]1ccc2ccccc2c1	-25.9%
CC1(C)C(=O)N(c2ccccc2)C1c1ccccc1 (stereo not given)	-1.5%
CC(=O)N(C(C)=O)C(CS)C(=O)O (stereo not given)	2.85%
Cc1cn(C(=O)NC23CC4CC(CC(C4)C2)C3)c(=O)[nH]c1=O	11.1%
Clc1cccc(CC(Br)Br)c1	6.75%
C=CC(=O)OCc1ccc(OC)cc1	28.9%
CC1OC(c2ccc(Cl)cc2)OC1C (stereo not given)	10.9%
Cc1c(-c2ccccc2)[nH]n(C2=NCCN2)c1=O	-31.4%
COc1ccc(CCN2C(=O)c3cccc4c(Br)ccc(c34)C2=O)cc1	18.6%
CCOC(=O)c1ccc(NC(=S)NC(=O)c2cccs2)o1	39.4%
Cc1cc(C)c(N)c(C)n1	-22.1%
COC(=O)C1=C(C(=O)OC)N(C(C)C)[C@H]2C(C(=O)OC)=C(C(=O)OC)N(C(C)C)[C@@H]12	-19.4%
NNC(=O)CC(N)C(N)=O (stereo not given)	-3.25%
CCOCNC(=O)Nc1ccccc1	7%
Cc1cc(=O)n(NC(N)=O)c(C)c1C(=O)O	-13.8%
COC(=O)C(Cl)=C1CC1	-6.95%
O=[N+]([O-])c1ccccc1S(=O)NCc1c(Cl)cccc1Cl (stereo not given)	24.5%
OC(CNCCc1ccccc1)COc1cccc2ccccc12 (stereo not given)	96.9% (active)
